Test [1] in a line: CCTE_Shafer_MEA_acute_burst_number: CCTE's Neural Acute Assay for Single-Electrode Bursts, Shafer Lab (AID 2284013). The method, boiled down: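 Burst totals were derived with adaptive spike detection (8x rms threshold) on filtered signals from rat cortical cultures; change relative to pre-treatment baseline after 40-min compound exposure (0.03-40 uM) was fitted in the negative direction against DMSO.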

Test [2] can be described thus: CCTE_Shafer_MEA_acute_per_burst_spike_number_mean: CCTE's Neural Acute Assay for Average Number of Spikes Per Burst, Shafer Lab (AID 2284015).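 Note: hits are decreases in mean spikes per burst versus baseline.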 The method, boiled down: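 Rat primary cortical neurons on 48-well MEAs (DIV 13 or 15) were treated with 0.03-40 uM compound at 37 C. Mean spikes per burst over 40 min were recorded before and after exposure and expressed as percent change from baseline, relative to DMSO.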

Test [3] can be described thus: CCTE_Shafer_MEA_acute_burst_percentage_mean: CCTE's Neural Acute Assay for Percentage of Spikes in a Burst, Shafer Lab (AID 2284017).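 For AC50: curve fitted for loss of signal so potency reflects decreased burst percentage.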 The method, boiled down:
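Primary rat cortical neurons on 48-well MEA plates, treated on DIV 13 or 15 at 0.03-40 uM. Spikes detected at 8x rms noise at 37C; percent change from 40-min baseline to 40-min post-dose recording, fitted versus DMSO.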

The nature of test [4]: CCTE_Shafer_MEA_acute_burst_percentage_std: CCTE's Neural Acute Assay for Standard Deviation of Burst Percentage, Shafer Lab (AID 2284018).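 Note: fitted in the negative direction so actives lower burst percentage SD.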 The essentials: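 Primary rat cortical neurons on 16-electrode MEA wells were recorded 40 min at baseline (DIV 13 or 15), then 40 min after compound (0.03-40 uM), at 37 C. Well value is SD across electrodes of spikes-in-bursts/total spikes; endpoint is percent change, DMSO-referenced.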

The nature of test [5]: CCTE_Shafer_MEA_acute_per_network_burst_spike_number_mean: CCTE's Neural Acute Assay for Average Number of Spikes in a Network Burst, Shafer Lab (AID 2284019).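 For AC50: curve fitted for loss of signal so actives reduce spikes per network burst.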 The essentials:
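Acute exposure of rat primary cortical networks (DIV 13/15) on MEAs; adaptive spike detection at 8x rms noise, 37 C. Percent change in spikes per network burst after 40 min with compound (0.03-40 uM), negative direction vs DMSO.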

Test [6] is described as follows: CCTE_Shafer_MEA_acute_per_network_burst_spike_number_std: CCTE's Neural Acute Assay for Standard Deviation of Number of Spikes in a Network Burst, Shafer Lab (AID 2284020).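 Note: fitted for decrease in spike-number SD versus DMSO so actives lower it.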 The essentials:
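Acute MEA exposure, rat cortical neurons, 0.03-40 uM. Per-well % change versus own baseline; DMSO as negative control.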

Test [7] in a line: CCTE_Shafer_MEA_acute_per_network_burst_electrodes_number_mean: CCTE's Neural Acute Assay for Mean Number of Electrodes in a Network Burst, Shafer Lab (AID 2284021).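 Note: curves fitted for decreases only so hits reduce electrodes per burst.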 The method, boiled down: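 Readout: % change in mean electrodes active per network burst, post- vs pre-treatment, each well. Spikes detected at 8x rms noise after 300-5000 Hz band-pass; rat cortical cultures, DIV 13/15, compounds 0.03-40 uM, DMSO baseline.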

The nature of test [8]: CCTE_Shafer_MEA_acute_network_burst_percentage: CCTE's Neural Acute Assay for Percentage of Network Bursts, Shafer Lab (AID 2284022).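 Note: curves fitted for loss so actives lower network burst percentage.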 The method, boiled down:
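Rat cortical cultures, DIV 13/15; 20 min equilibration, 40 min baseline, compound 0.03-40 uM, 40 min recording, 37 C. Spikes: 300-5000 Hz band-pass, threshold 8x rms noise. Readout: % change in network-burst spike fraction; loss direction vs DMSO.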

Test [9] can be described thus: CCTE_Shafer_MEA_acute_cross_correlation_area: CCTE's Neural Acute Assay for Area of Cross Correlation, Shafer Lab (AID 2284024).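 Note: area under pooled inter-electrode spike cross-correlation near zero lag as percent change from own baseline; curves fitted for loss of cross-correlation area so actives lower synchrony.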 The method, boiled down: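 Rat cortical cultures, DIV 13/15, MEA; spikes detected at 8x rms noise (300-5000 Hz band-pass). Compound 0.03-40 uM, ≥3 wells each. Readout: % change in pooled inter-electrode cross-correlation area vs own baseline; DMSO negative control.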

Test [10] can be described thus: CCTE_Shafer_MEA_acute_synchrony_index: CCTE's Neural Acute Assay for Synchrony, Shafer Lab (AID 2284027).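 Note: network synchrony index of spontaneous spiking in primary rat cortical neurons on MEAs; fitted for loss of signal so actives lower synchrony relative to DMSO.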 The essentials: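 Plates equilibrated 20 min at 37 C, baseline recorded 40 min, compound (0.03-40 uM) added, then 40 min more recorded. Cells: primary rat cortical neurons, DIV 13 or 15. Per-well synchrony index change analysed in negative direction against DMSO.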

Test [11] can be described thus: CCTE_Deisenroth_AIME_384WELL_CTox_Active: Cytotoxicity Assessment (CTOX) in CCTE's 384-well Estrogen Receptor Transactivation Assay with AIME metabolic competence (metabolism positive), Deisenroth Lab (AID 2284037; active = hit-call score of the fitted dose curve at least 0.9, where 1 is the maximum;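 note: chemicals first conditioned 2 h by alginate-bound induced rat liver S9 before cells; activity means signal loss indicating cell death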). The essentials: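 VM7Luc4E2 breast cells received medium pre-incubated 2 h with chemical over alginate microspheres holding induced male Sprague Dawley rat liver S9; viability read 24 h later by protease-substrate fluorescence. Loss of signal, bidirectional fit, 0.002–200 uM.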

The nature of test [12]: CCTE_Deisenroth_AIME_384WELL_CTox_Inactive: Cytotoxicity Assessment (CTOX) in CCTE's 384-well Estrogen Receptor Transactivation Assay without AIME metabolic competence (metabolism negative), Deisenroth Lab (AID 2284039; active = hit-call score of the fitted dose curve at least 0.9, where 1 is the maximum;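 note: cell viability via live-cell protease substrate cleaved to fluorescent probe; cells exposed 24 h to medium preincubated 2 h with alginate-water beads without S9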). The method, boiled down:
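VM7Luc4E2 cells, metabolism-negative arm: test chemicals (0.002–200 uM, 10 points) pre-incubated 2 h with alginate-water microspheres, then medium transferred to cells for 24 h. Viability read as protease-substrate cleavage to fluorescent probe; loss-of-signal, bidirectional fitting.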

The target in test [13] is Estrogen receptor (Homo sapiens) (UniProt P03372). The experiment in a line: CCTE_Deisenroth_AIME_384WELL_LUC_Active: CCTE's 384-well Estrogen Receptor Transactivation Assay with AIME metabolic competence (ERTA luciferase; metabolism positive), Deisenroth Lab (AID 2284030; active = hit-call score of the fitted dose curve at least 0.9, where 1 is the maximum). The essentials: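 Readout: bioluminescent luciferase induction in VM7Luc4E2 cells 24 hour after receiving medium from a 2 h rat hepatic S9 (induced, alginate microsphere) metabolism step. Concentrations 0.002 - 200 uM; activity scaled to 17beta-estradiol positive control.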

Test [14] has the same target. Put plainly: CCTE_Deisenroth_AIME_384WELL_LUC_Inactive: CCTE's 384-well Estrogen Receptor Transactivation Assay without AIME metabolic competence (ERTA luciferase; metabolism negative), Deisenroth Lab (AID 2284038; active = hit-call score of the fitted dose curve at least 0.9, where 1 is the maximum;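 note: hits raise estrogen receptor luciferase signal so potencies reflect agonists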). The method, boiled down: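 VM7Luc4E2 ER transactivation, luciferase bioluminescence after 24 h, using medium pre-incubated 2 h with S9-free alginate microspheres. Concentrations 0.002–200 uM; gain of signal fitted relative to 17beta-estradiol.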

The nature of test [15]: CCTE_Shafer_MEA_dev_firing_rate_mean: CCTE's Neural Network Formation Assay for Mean Firing Rate, Shafer Lab (AID 2284031).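 For AC50: curve fitted for loss of firing so AC50 reflects decreased mean firing rate.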 The essentials: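 Steps: seed rat cortical cells (1.5 x 10^5/well) with laminin on PEI-coated MEA; dose day 0; record DIV 5/7/9/12, full media and compound exchange after DIV 5 and 9 recordings; compute well-mean firing rate AUC.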
Test [16] can be described thus: CCTE_Shafer_MEA_dev_per_burst_spike_percent: CCTE's Neural Network Formation Assay for Percent of Spikes in a Burst, Shafer Lab (AID 2284032).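 Note: fitted as a decrease in burst spike percentage below DMSO baseline.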 The method, boiled down: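 Value is trapezoidal AUC over recordings on days 5, 7, 9 and 12 of the well-mean fraction of spikes falling in single-electrode bursts; rat cortical cultures exposed continuously from plating, treatment renewed DIV 5 and 9, fitted downward against DMSO.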

Structures are written as SMILES. Results filed as inconclusive are left out. The source made the active and inactive calls. Rule for the calls, unless noted: active = hit-call score of the fitted dose curve at least 0.9, where 1 is the maximum; inactive = score below 0.9.

Chain of Estrogen receptor (Homo sapiens) (P03372 whole entry, looked up): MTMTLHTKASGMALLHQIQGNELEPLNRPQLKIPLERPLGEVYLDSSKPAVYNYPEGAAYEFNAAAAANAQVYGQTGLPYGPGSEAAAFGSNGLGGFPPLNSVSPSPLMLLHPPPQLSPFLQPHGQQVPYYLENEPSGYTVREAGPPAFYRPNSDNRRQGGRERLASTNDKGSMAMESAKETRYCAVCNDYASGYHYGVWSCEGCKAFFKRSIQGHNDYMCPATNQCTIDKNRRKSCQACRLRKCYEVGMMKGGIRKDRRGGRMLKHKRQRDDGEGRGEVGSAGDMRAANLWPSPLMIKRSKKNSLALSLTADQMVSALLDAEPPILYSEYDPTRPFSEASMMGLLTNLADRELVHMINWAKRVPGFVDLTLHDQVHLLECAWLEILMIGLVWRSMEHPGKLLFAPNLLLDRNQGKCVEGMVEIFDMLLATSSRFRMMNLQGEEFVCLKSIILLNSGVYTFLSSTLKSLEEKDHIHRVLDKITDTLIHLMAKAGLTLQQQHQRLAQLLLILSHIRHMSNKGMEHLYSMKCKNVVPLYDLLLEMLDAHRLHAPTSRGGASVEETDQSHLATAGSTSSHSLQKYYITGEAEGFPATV

As for `O=C(Nc1ccc2[nH]ccc2c1)c1cc2cc(F)ccc2n1Cc1cccc(F)c1`, the call in [1], in [2], in test [3], in test [4], in test [5] and in [6] was inactive. Also, the compound was classed as inactive in test [7], in test [8], in test [9] and in test [10].
As to `O=C(O)C(Cl)(Cl)Cl`, the outcome in test [1], in test [2], in test [3], in test [4], in [5] and in test [6] was inactive. Further, the result in [7], in [8] and in test [10] was inactive.
On to `CC(C)(c1ccccc1)c1ccc(O)c(C(C)(C)c2ccccc2)c1`, for which the outcome in [1], in test [2], in test [5], in test [6], in [7] and in test [9] was inactive. For the same compound, the AC50 was 7.18 µM (active) in test [3]; 20 µM (active) in test [4]; 28.6 µM (active) in [8]; 6.29 µM (active) in test [10]; 93.9 µM (active) in test [11]; 64.6 µM (active) in [12].
For the compound `C[C@]12CCC(=O)C[C@@H]1CC[C@@H]1[C@@H]2CC[C@]2(C)[C@@H](O)CC[C@@H]12`, the outcome in [1], in test [2], in test [5], in test [6], in [7] and in test [8] was inactive. Further, in test [9], the compound was classed as inactive. In addition, the AC50 in test [3] is 30.5 µM (active); in test [4] it was 31.1 µM (active); in test [10], 30.7 µM (active).
On to `O=C(NCO)NCO`, for which the outcome in test [13], in [11] and in test [14] was inactive.
For `CCC(C)(C)c1ccc(O)c(C(C)(C)CC)c1`, the AC50 in test [1] is 5.29 µM (active); in test [2], 20 µM (active); in [3] it was 7.93 µM (active); in test [4], 32.6 µM (active); in test [5], 8.12 µM (active); in [6] it was 6.52 µM (active). Besides, the AC50 in [7] was 20 µM (active); in test [8], 36.6 µM (active); in [10] it was 20 µM (active); in test [11], 102 µM (active); in [12] it was 75 µM (active). In addition, in test [9], the compound was called inactive.
On to `O=C1C2(Cl)C3(Cl)C4(Cl)C(Cl)(Cl)C5(Cl)C3(Cl)C1(Cl)C5(Cl)C24Cl` (stereo unspecified), for which the AC50 in test [1] is 3.27 µM (active); in test [2], 9.36 µM (active); in [3] it was 9.9 µM (active); in test [4], 32.5 µM (active); in test [6], 9.39 µM (active); in test [10], 20 µM (active). Also, the AC50 in [15] is 3.94 µM (active); in test [16], 4.18 µM (active). Besides, the outcome in test [5], in [7], in test [8] and in [9] was inactive.
As for `C=C(C)C#N`, the outcome in test [13], in test [11] and in [14] was inactive.
As for `CC(C)(C)CC(C)(C)c1ccc(O)cc1`, the outcome in test [1], in [2], in test [3], in test [4], in test [5] and in test [6] was inactive. The call in test [7], in test [8], in [9] and in test [10] was inactive.
With `CC(C)(C)c1cc(O)ccc1O`, the outcome in test [1], in test [2], in [4], in test [5], in test [7] and in [8] was inactive. The compound was called inactive in test [9] and in test [15]. Further, the AC50 was 20 µM (active) in test [3]; 20 µM (active) in test [6]; 29.9 µM (active) in [10]; 0.000221 µM (active) in [13]; 10 µM (active) in test [16]; 137 µM (active) in test [11]. For the same compound, the figures for the AC50 in test [14] and in test [12] were 0.000233 µM (active) and 100 µM (active), respectively.
Consider `CCCCCCCCc1ccc(O)cc1`, for which the AC50 was 2.53 µM (active) in test [1]; 12.7 µM (active) in [3]; 20 µM (active) in test [4]; 3.39 µM (active) in test [8]; 20 µM (active) in test [10]. The outcome in [2], in [5], in test [6], in test [7] and in test [9] was inactive.
With `CCN1CCC2(CC1)COc1cc3c(cc12)N(C(=O)c1ccc(-c2ccc(-c4nnc(C)o4)cc2C)cc1)CC3`, the result in test [1], in [2], in test [4], in test [5], in [7] and in test [9] was inactive. In addition, the AC50 is 27.3 µM (active) in [3], 30.1 µM (active) in test [6], 24.9 µM (active) in test [8] and 17.2 µM (active) in [10].
For `CCOP(=S)(OCC)SCSP(=S)(OCC)OCC`, the compound was called inactive in test [1], in test [2], in test [4], in test [5], in [9] and in test [11]. The compound was classed as inactive in test [12]. Further, the AC50 in [3] was 20 µM (active); in test [6], 20 µM (active); in test [7], 11.8 µM (active); in test [8] it was 27 µM (active); in [10], 24.4 µM (active); in test [13], 13.4 µM (active). In addition, the AC50 in test [14] was 10.3 µM (active).
For `CC(C)(OO)c1ccccc1`, the result in test [1], in test [2], in [3], in test [4], in [5] and in test [6] was inactive. For the same compound, the outcome in [7], in [8], in test [9] and in test [10] was inactive.
For the compound `OCC(O)CCl` (stereo unspecified), the half-maximal activity concentration (AC50) in test [13] is 0.555 µM (active); in test [14], 0.124 µM (active). Further, the outcome in test [11] was inactive.
`CCC(=O)C(CC(C)N(C)C)(c1ccccc1)c1ccccc1` (stereo unspecified): the compound was called inactive in test [1], in test [2], in test [4], in test [5], in test [6] and in test [7]. Besides, the call in [8] and in test [10] was inactive. For the same compound, the AC50 is 26.2 µM (active) in test [3], 0.062 µM (active) in test [9], 3.42 µM (active) in test [15] and 7.25 µM (active) in [16].

A word on the AC50: it is the concentration at which the activity in the assay is half-maximal.

These data come from PubChem BioAssay (EPA / NIEHS).
